Laboratory results reported in PubChem BioAssay.
Results with a measured potency or affinity are listed apart. Results filed as inconclusive are left out. Active and inactive are the calls of the source.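 How the source made its calls, unless noted: active means falling signal with fitted half-maximal potency no higher than twice the top valid tested dose; inconclusive means poor fit quality, or flat fit spanning -70% to -30%; inactive means potency over limit, rising signal, or flat fit inside 30%.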

Columns and labels:
[1] = fungal growth arrest, C. neoformans – Alamar Blue, cherry-picks, dose response (AID 686998); conditions: Cryptococcus neoformans growth, 24 h; series mostly up to 35 µM
[2] = C. neoformans lysis by adenylate kinase leakage – AK release luminescence, cherry-picks, dose response (AID 687000;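 active means fitted dose curve reaches 40% lysis signal rise at or below the highest valid concentration tested for that sample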;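 further: luminescent detection of adenylate kinase leaking from lysed yeast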); conditions: 4 h, 100% = twice the neutral-control signal; series mostly up to 15 µM
[3] = viability loss in HepG2 hepatoma cells – cell-based, cherry-picks, set 2, cytotoxicity control, dose response (AID 687002;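 active means a dose-response fit showing signal loss, with half-maximal concentration no higher than twice the top tested dose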); conditions: ATP luminescence (CellTiter-Glo), 48 h; series mostly up to 26 µM
[4] = viability loss in HeLa cells – cell-based, ATP luminescence, cherry-pick samples, cytotoxicity control, dose response (AID 687004;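 active means a fitted half-maximal concentration no higher than twice the top valid tested dose, with signal falling as cells die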); conditions: ATP luminescence (CellTiter-Glo), 48 h; series mostly up to 26 µM

Measured: outcome

CCc1ccc(NC(=O)C2NC(=O)CC2c2ccccc2)cc1 (stereo not drawn)
inactive: all assays above

CNC(=O)C[C@H]1CC[C@H]2[C@H](COc3ccc(NC(=O)c4cc(C)on4)cc3C(=O)N2C)O1
inactive: all assays above

O=C(C[C@H]1CC[C@H]2[C@@H](COC[C@@H](O)CN2S(=O)(=O)c2ccc(Oc3ccccc3)cc2)O1)NC1CCC1
inactive: all assays above

C[C@H](CO)N1C[C@H](C)[C@H](CN(C)Cc2cccc(C(F)(F)F)c2)OCc2cnnn2CCCC1=O
inactive: all assays above

CCCNC(=O)N1[C@@H](CO)[C@@H](c2ccc(-c3ccccc3)cc2)[C@@H]1CNC(C)=O
inactive: all assays above

CO[C@H]1CN(C)C(=O)c2cc(NC(=O)C3CCOCC3)ccc2OC[C@@H](C)NC[C@H]1C
inactive: all assays above

C[C@@H]1CN([C@@H](C)CO)C(=O)c2cc(NS(=O)(=O)c3cn(C)cn3)ccc2O[C@@H](C)CCCCO[C@H]1CN(C)C
inactive: all assays above

COc1ccc(S(=O)(=O)N[C@@H]2C=C[C@@H](CC(=O)N3CCC(Cc4ccccc4)CC3)O[C@H]2CO)cc1
inactive: all assays above

COc1cccc(S(=O)(=O)Nc2ccc3c(c2)[C@@H]2C[C@@H](CC(=O)NCc4cccc(F)c4)O[C@H](CO)[C@@H]2O3)c1
inactive: all assays above

C[C@@H]1CN([C@@H](C)CO)C(=O)c2cccc(NS(=O)(=O)c3ccc(F)cc3)c2O[C@H]1CN(C)S(=O)(=O)c1ccc(Cl)cc1
inactive: all assays above

C/C=C/c1cnc2c(c1)C(=O)N([C@@H](C)CO)C[C@@H](C)[C@@H](CN(C)C(=O)C1CCCCC1)O2
inactive: all assays above

COc1ccc(NC(=O)c2noc(C(C)C)c2[N+](=O)[O-])cc1
inactive: all assays above

Cc1cccc(C)c1NC(=O)C(CCc1ccccc1)N1CCN(CCN(C)C)CC1 (stereo not drawn)
inactive: all assays above

C[C@H]1CN([C@@H](C)CO)C(=O)c2cc(Br)cnc2O[C@@H]1CN(C)Cc1ccccn1
inactive: all assays above

COc1cccc(S(=O)(=O)N2C[C@@H](O)COC[C@H]3O[C@H](CC(=O)N4CCN(C)CC4)CC[C@@H]32)c1
inactive: all assays above

C[C@@H]1CN([C@H](C)CO)C(=O)Cc2cc(NC(=O)CCCCCC(=O)Nc3ccccc3N)ccc2O[C@H]1CN(C)Cc1ccc2c(c1)OCO2
inactive: all assays above

Cc1ccc(S(=O)(=O)Nc2ccc3c(c2)C(=O)N([C@@H](C)CO)C[C@H](C)[C@H](CN(C)S(=O)(=O)c2ccc(Cl)cc2)OCCCC[C@@H](C)O3)cc1
inactive: all assays above

CO[C@@H]1CN(C)C(=O)c2cc(NC(=O)Nc3cccc(F)c3)ccc2OC[C@H](C)N(C)C[C@@H]1C
inactive: all assays above

C[C@@H]1CN([C@H](C)CO)C(=O)c2cc(C#CC(C)(C)O)cnc2O[C@@H]1CN(C)Cc1cncnc1
inactive: all assays above

O=C(c1cc(Br)ccc1Cl)N1CCN(c2ccccn2)CC1
inactive: all assays above

Cc1ccc(N(C(=O)C2CCC(=O)N2)C2(C(=O)NC3CCCCC3)CCCCC2)cc1 (stereo not drawn)
inactive: all assays above

COc1ccccc1NC(=O)N[C@@H]1CC[C@@H](CCn2cc(C3(O)CCCC3)nn2)O[C@H]1CO
inactive: all assays above

COCCNC(=O)C[C@@H]1CC[C@@H]2[C@H](COC[C@@H](O)CN2S(=O)(=O)c2ccccc2C)O1
inactive: all assays above

O=C(c1cccc(Br)c1)N1CCN(c2ccccn2)CC1
inactive: all assays above

CC(NC(=O)COc1ccc([N+](=O)[O-])cc1)c1ccccc1 (stereo not drawn)
inactive: all assays above

C[C@@H](O)C#Cc1ccc([C@@H]2[C@H](CO)N3CCCCN(CC4CC4)C[C@@H]23)cc1
inactive: all assays above

C[C@H]1CN([C@@H](C)CO)C(=O)c2cc(NS(=O)(=O)c3ccc(F)cc3)ccc2O[C@@H]1CN(C)S(=O)(=O)c1ccccc1
inactive: all assays above

CCC(C)(C(=O)Nc1cccc(C)c1)N1CCC1=O (stereo not drawn)
inactive: all assays above

O=C(CN(c1ccc(F)cc1)S(=O)(=O)c1ccccc1)NC1CCCCCC1
inactive: all assays above

COc1ccccc1C#Cc1ccc2c(c1)O[C@@H](CN(C)C(C)=O)[C@@H](C)CN([C@H](C)CO)S2(=O)=O
inactive: all assays above

COc1ccccc1NC(=O)N[C@H]1CC[C@@H](CCn2cc(-c3ccccc3OC)nn2)O[C@@H]1CO
inactive: all assays above

CCCC(=O)Nc1ccc2c(c1)OC[C@@H](C)N(Cc1cncnc1)C[C@@H](C)[C@@H](OC)CN(C)C2=O
inactive: all assays above

O=C(C[C@@H]1CC[C@H]2[C@@H](COC[C@H](O)CN2Cc2cccc(C(F)(F)F)c2)O1)NCc1ccccc1
inactive: all assays above

C/C=C/c1ccc([C@H]2[C@@H](CO)N(C(=O)CC)[C@@H]2CNC(=O)C2CC2)cc1
inactive: all assays above

CCC(=O)N1[C@@H]2c3cccc(=O)n3C[C@H]1[C@H](CO)[C@H]2C(=O)NCc1ccccc1
inactive: all assays above

Cc1ccc(NC(=O)C2(C)CCN2C(=O)CCC2CCCC2)cc1C (stereo not drawn)
inactive: all assays above

O=C(C[C@@H]1C=C[C@@H](NC(=O)C2CCC2)[C@H](CO)O1)NC1CCC1
inactive: all assays above

Cc1cc(C)c(N2CCCC2C(=O)Nc2cccc(C(F)(F)F)c2)c(C)c1 (stereo not drawn)
inactive: all assays above

CO[C@@H]1CN(C)C(=O)c2ccc(NC(=O)Nc3ccccc3)cc2OC[C@H](C)N(C(C)=O)C[C@H]1C
inactive: all assays above

COc1ccc(C2CC(c3cccs3)=NN2C(=O)c2ccc(Br)o2)cc1 (stereo not drawn)
inactive: all assays above

CN1C(=O)c2cccc3c(S(=O)(=O)N(C)C)ccc1c23
inactive: all assays above

CCCNC(=O)C[C@@H]1CC[C@@H]2[C@@H](COc3ccc(NC(=O)CCC)cc3C(=O)N2C)O1
inactive: all assays above

CC(C)NC(=O)N[C@H]1CC[C@@H](CCNC(=O)C2CC2)O[C@@H]1CO
inactive: all assays above

COc1ccc(CN(C)C[C@@H]2Oc3ccc(NC(=O)Nc4ccc(F)cc4)cc3CC(=O)N([C@H](C)CO)C[C@H]2C)cc1
inactive: all assays above

COc1ccc(NC(=O)N(C)C[C@H]2OCCCC[C@@H](C)Oc3ccc(NC(=O)c4ccccc4)cc3C(=O)N([C@@H](C)CO)C[C@H]2C)cc1
inactive: all assays above

O=C(Nc1cccc(F)c1)N[C@H]1CC[C@@H](CCNS(=O)(=O)c2cccc(Cl)c2)O[C@@H]1CO
inactive: all assays above

C[C@H]1CN([C@@H](C)CO)C(=O)c2cccc(NS(C)(=O)=O)c2O[C@@H]1CN(C)Cc1ccc(-c2ccccc2)cc1
inactive: all assays above

C[C@@H]1CCCCO[C@H](CN(C)C(=O)c2ccccc2)[C@@H](C)CN([C@@H](C)CO)C(=O)c2cc(NC(=O)c3ccccc3)ccc2O1
inactive: all assays above

O=C(NCc1ccc(F)cc1)C1C2C=CC3(CN(Cc4cccnc4)C(=O)C13)O2 (stereo not drawn)
inactive: all assays above

CCCNC(=O)N(C)C[C@@H]1Oc2ncc(C#CC3CCCCC3)cc2C(=O)N([C@H](C)CO)C[C@@H]1C
inactive: all assays above

Cc1ccc(S(=O)(=O)N[C@H]2CC[C@H](CCNC(=O)C3CCCC3)O[C@@H]2CO)cc1
inactive: all assays above

COCC(=O)N(C)C[C@@H]1Oc2ncc(C#CCC3CCCC3)cc2C(=O)N([C@H](C)CO)C[C@H]1C
inactive: all assays above
